Screening data (PubChem)
Rows were chosen to be rich in hits. Some 7.9% of all compounds tested hit in one or more screens of this group.
KB-V1 MDR tox = kills drug-selected multidrug resistant KB-V1 cells | KB-V1 MDR cells viability, CellTiter-Glo, 72 h | Potency, µM (doses to about 46.1 µM), most hits filed as cytotoxic | 400,000 tested, 3.4% active; also: % is scaled to controls: 0 for no effect and ±100 for the full control effect; nearly all actives have a fitted effect of over 60% in size
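Potencies derive from concentration-effect curves fitted to normalized luminescence (CellTiter-Glo) of KB-V1 cells treated for 72 h at 37 degrees C in phenol-red-free DMEM containing 10% FBS.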
KB-3-1 cytotox = KB-3-1 parental cell cytotoxicity | Potency, µM (titrated, usually from 46.1 µM), hits mostly cytotoxic | 400,000 tested, 1.4% active | AID 1347075 | KB-3-1 viability, CellTiter-Glo ATP luminescence, 72 h; also: % is scaled to controls: 0 for no effect and ±100 for the full control effect; nearly all actives have a fitted effect of over 60% in size
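Cytotoxicity in the drug-sensitive parental line KB-3-1 was scored as loss of CellTiter-Glo luminescence following 72 h incubation with compound. Values come from curve fitting of normalized concentration-response data.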
HT1080 IDH1KD tx = kills HT-1080 cells with IDH1 knockdown; HT-1080 IDH1 knockdown viability, ATP luminescence, 48 h; Potency, µM (titrated, usually from 46.1 µM), for inactives: at the top dose activity, negative = toxicity, actives largely listed as cytotoxic; AID 686971; 360,000 tested, 2% active;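 also: 0% = DMSO wells and -100% = cell-free medium wells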
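Cytotoxicity counter-line: IDH1KD HT-1080, 48 h, CellTiter-Glo. Curves classed by r2, magnitude and activity.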
MCF10A rerep = DNA re-replication induction in MCF 10a cells. MCF 10A DNA re-replication, Hoechst nuclear intensity, 48 h. Potency, µM (titrated, usually from 46.1 µM), for the others: at the top dose activity, positive = re-replication, usual class: activators. 350,000 tested, 2.9% active. AID 624296; also: % of control where 0% means no effect; nearly all actives have a fitted effect of over 50% in size
SW480 rereplic = inducers of DNA re-replication in SW480 colon cancer cells. AID 624297. 340,000 tested, 1.8% active. SW480 DNA re-replication, Hoechst DNA content imaging, 48 h. Potency, µM (series often up to 46.1 µM), inactives show top-dose re-replication activation, most hits filed as activators; also: % of control where 0% means no effect; nearly all actives have a fitted effect of over 55% in size
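Image-based DNA-content assay: after two days of treatment, nuclei were labelled with the DNA dye Hoechst and imaged, and hits were compounds raising the count of nuclei showing high fluorescence intensity.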
HT1080NT lethal = kills 2HG-producing HT-1080-NT fibrosarcoma cells; HT-1080-NT fibrosarcoma viability, CellTiter-Glo ATP luminescence, 48 h; Potency, µM (titrated, usually from 46.1 µM), for inactives: top-dose activity, negative = less viability, usual class: cytotoxic; 360,000 tested, 1.6% active; AID 686970;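 also: NT is the 2HG producing partner of a matched IDH1 knockdown line; 0% = DMSO-treated cells and -100% = media-only wells without cells; nearly all actives have a fitted effect of over 55% in size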
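Read-out is CellTiter-Glo luminescence after 10 minutes at room temperature, following 48 hours' compound treatment of HT-1080-NT cells (750 cells/well, RPMI, 5% FBS, 37 degrees C).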
* = called active by the depositor; i = inactive; ? = inconclusive; . = no result shown. Calls follow the shape of the dose curve; as a rule, active = well fitted curve in the direction sought with a large enough effect; inconclusive = small, poorly fitted or top-dose-only effect, or another doubt; inactive = no such curve, though single readings can be large; an effect the other way counts as inactive or inconclusive. Potency is read from the fitted curve at half-maximal effect.

SMILES	KB-V1 MDR tox	KB-3-1 cytotox	HT1080 IDH1KD tx	MCF10A rerep	SW480 rereplic	HT1080NT lethal
CCCN1C/C(=C/c2ccc3c(c2)OCO3)C(=O)/C(=C/c2ccc3c(c2)OCO3)C1	?	23.1µM*	?	?	4.61µM*	?
O=C(Nc1cccnc1)c1cc2c(s1)-c1ccccc1OC2	i	i	8.2%	0.5%	13.8%	-0.8%
CCOc1cc2c3c(c1)C(C)=CC(C)(C)N3C(=O)C2=O	?	20.6µM*	?	?	?	4.61µM*
CC(Oc1ccccc1Cl)C(=O)N1CCCN(C)CC1 (stereo not given)	i	i	-15.3%	?	-0.9%	-6.5%
Cc1onc(-c2c(Cl)cccc2Cl)c1C(=O)NCc1ccc(S(N)(=O)=O)cc1	i	i	7.3%	-3.1%	-6.5%	7.7%
O=C1C=C(N2CCOCC2)c2ccccc2C1=O	?	?	4.61µM*	?	2.91µM*	6.51µM*
CC/C(=N/NC(=O)c1ccccc1O)c1c(C)[nH]n(-c2ccccc2)c1=O	?	?	25.9µM*	?	23.1µM*	?
CC(=O)N1c2ccc(S(=O)(=O)NCCC(=O)NCCc3cccc(C)c3)cc2CC1C (stereo not given)	i	?	3.5%	2.0%	0.7%	8.5%
CC(=O)Nc1cccc(-c2ccnc3c2CC(C)(C(=O)Nc2cccc(Oc4ccccc4)c2)O3)c1 (stereo not given)	20.6µM*	?	?	.	.	?
CC1(C)O[C@@H]2[C@H](O1)[C@@H](CO)O[C@H]2n1cnc2c(=O)[nH]cnc21	i	i	15.0%	10.5%	-9.6%	?
Cc1cccc(C2NC(=O)c3ccccc3N2)c1 (stereo not given)	?	13µM*	?	14.6µM*	16.4µM*	?
C=CCn1c(C)cc(C(=O)CSc2nc3ccccc3o2)c1C	14.6µM*	?	-5.6%	23.1µM*	?	-3.2%
COc1ccc(CNc2nc(Cl)c(C#N)s2)cc1	i	i	1.5%	-4.4%	-0.5%	-7.5%
CNc1c(NC(=O)COc2ccc(Cl)cc2)c(=O)oc2ccccc12	i	i	-1.1%	-1.8%	-15.9%	0.9%
O=S(=O)(Nc1ccc(-c2nnc(SCc3ccc(Cl)cc3)o2)cc1)c1ccccc1	i	i	-0.7%	20.6µM*	7.4%	-0.1%
N=c1c2c(n(Cc3ccc(Cl)cc3)c3c1CCC3)CCC2	i	i	7.08µM*	5.1%	-1.2%	5.01µM*
Cc1ccccc1C(=O)NC(CC(C)C)C(=O)NCC(C)(C)N1CCOCC1 (stereo not given)	23.1µM*	i	-11.0%	-0.7%	-6.3%	3.8%
Cc1ccc(OCc2nnc(SCC(=O)Nc3cccc4ccccc34)n2-c2ccccc2)cc1	?	i	-18.8%	18.4µM*	9.5%	-21.9%
COc1ccc2c(CNCc3cccs3)c(C(=O)O)n(Cc3ccc(F)cc3)c2c1	i	16.4µM*	.	.	.	.
CCOc1ccc(S(=O)(=O)Nc2ccccc2C(=O)Nc2ccccc2N2CCOCC2)cc1	i	i	-1.5%	4.0%	-4.8%	-1.2%
O=C1OCCN1C(=O)[C@H]1[C@H](c2ccc([N+](=O)[O-])cc2)C(c2ccccc2)=NN1c1ccc(Br)cc1	i	i	-15.6%	-44.9%	-24.2%	-10.5%
COc1ccc(NC(=O)c2ccccc2SC)cc1OC	i	i	10.0%	-13.6%	-5.2%	8.3%
CC(C)(C)OC(=O)NCCCCC1=CC2=CC(=O)C(C)(O)C(=O)C2=CO1 (stereo not given)	i	i	0.8%	14.5%	2.6%	0.0%
CCOC(=O)C#CC(CCc1ccccc1)OS(N)(=O)=O (stereo not given)	i	i	-2.8%	5.17µM*	-2.4%	-1.4%
COc1ccc(N2CCN(C(=O)CCC(=O)N3CCOc4ccc(C)cc43)CC2)cc1	i	?	-9.6%	11.2%	1.8%	-21.1%
O=C(CSc1nnc(-c2ccncc2)n1Cc1ccccc1)NC1CCCc2ccccc21 (stereo not given)	10.3µM*	i	18.6%	?	2.4%	3.0%
CNc1ccc(Br)cc(C(=O)/C=C/c2cc(OC)ccc2OC)c1=O	18.4µM*	?	?	?	?	?
Nc1cccc(N2C(=O)c3cccc4c(N)ccc(c34)C2=O)c1	i	i	2.4%	2.5%	-21.9%	1.6%
